Compound activity (PubChem)
FBW7 act = activators of human E3 ligase FBW7 | Q969H0 | AlphaScreen FBW7–phospho-cyclin E peptide binding, activator screen | normalized activity (activation), % at 26.1 µM | 0.13% of 650,000 active; in the data active = normalized activity above about 1.9%;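 note: purified mutant Fbw7 with reduced substrate affinity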
Target sequence (Q969H0 whole entry, looked up): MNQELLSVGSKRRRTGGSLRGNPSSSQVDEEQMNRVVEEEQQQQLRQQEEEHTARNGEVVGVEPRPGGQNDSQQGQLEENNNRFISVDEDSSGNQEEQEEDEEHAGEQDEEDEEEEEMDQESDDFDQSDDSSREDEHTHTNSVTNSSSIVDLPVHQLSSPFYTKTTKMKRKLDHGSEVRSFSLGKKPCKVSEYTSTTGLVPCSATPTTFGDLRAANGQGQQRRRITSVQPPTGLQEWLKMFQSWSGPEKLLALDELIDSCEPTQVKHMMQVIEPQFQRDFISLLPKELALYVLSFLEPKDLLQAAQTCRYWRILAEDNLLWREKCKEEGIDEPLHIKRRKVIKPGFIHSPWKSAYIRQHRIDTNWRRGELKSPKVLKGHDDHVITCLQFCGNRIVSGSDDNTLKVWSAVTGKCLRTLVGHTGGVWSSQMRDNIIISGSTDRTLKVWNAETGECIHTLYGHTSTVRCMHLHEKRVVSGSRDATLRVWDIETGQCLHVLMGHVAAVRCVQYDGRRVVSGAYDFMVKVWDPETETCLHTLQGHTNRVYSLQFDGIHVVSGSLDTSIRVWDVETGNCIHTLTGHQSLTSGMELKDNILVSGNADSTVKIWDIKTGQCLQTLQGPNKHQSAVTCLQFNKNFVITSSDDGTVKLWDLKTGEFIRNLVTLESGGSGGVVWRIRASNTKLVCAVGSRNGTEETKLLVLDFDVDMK
GPR151 ag = human GPR151 activation | PathHunter beta-arrestin GPR151 cells, luminescence | activation, % at 11.2 µM | 1% of 650,000 active | AID 1508602; in the data active = activation above about 4.9%;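 note: 0% = median of compound wells and 100% = cells with positive control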
MITF primary = inhibitors of human MITF; O75030; 0.91% of 650,000 active; AlphaScreen MITF homodimerization, bead proximity signal; inhibition, % at 2.6 µM; AID 1259374; in the data active = inhibition above about 50%;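 note: 0% = vehicle wells with protein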
TEAD-YAP block = TEAD-YAP interaction inhibition. HEK-TIYL cells, TEAD-Gal4/YAP UAS-luciferase luminescence. inhibition, % at 9.12 µM. 1.4% of 640,000 active. AID 1259422; in the data active = inhibition above about 32%;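 note: 0% = median of test compound wells and 100% = reference inhibitor wells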
MITF confirm = confirmation of human MITF inhibitors; shares compounds with MITF primary; AlphaScreen MITF homodimerization, biotin/His-MITF beads; inhibition, % at 2.6 µM; 16% of 4,700 active; AID 1259372;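 active = inhibition above a cutoff derived from the DMSO control wells, cut at about 28% in these data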;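 note: 0% = MITF dimer wells with DMSO only; inhibitors lower the bead chemiluminescence by keeping MITF from dimerizing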
AlphaScreen DR = AlphaScreen optical interference, dose response counter-screen; shares compounds with MITF primary; AlphaScreen optical interference counterscreen, cell-free; IC50, µM; 6% of 480 active; call rule not given here
AlphaScreen intf2 = counter-screen: compounds optically interfering with AlphaScreen; shares compounds with MITF primary; LysRS AlphaScreen counterscreen, signal interference, triplicate; inhibition, % at 2.6 µM; 7.6% of 4,700 active;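 active = inhibition above a cutoff derived from the DMSO control wells, cut at about 30% in these data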
Numbers without * were called inactive; x = no result given. Most compounds without a hit are left out; they make up all but 3.5% or so of the library.

SMILES	FBW7 act	GPR151 ag	MITF primary	TEAD-YAP block	MITF confirm	AlphaScreen intf2	others
O=[N+]([O-])c1ccc(CN2CCN(Cc3cccnc3)CC2)cc1	0.0	-0.7	63.6*	-4.5	-21.4	2.5
CC(C)N(CCNc1nc(NC2CCC(O)CC2)nc2c1ncn2Cc1ccc(C(F)(F)F)cc1)C(C)C (stereo not drawn)	-0.1	-0.6	-10.1	6.3	x	x
COc1cc(CN2CCN(S(=O)(=O)c3ccc(C)cc3)CC2)cc(OC)c1OC	0.8	-1.1	51.8*	6.9	-0.6	11.9
C[C@@H](O)[C@@H]1NC(=O)[C@H]2CN(C(=O)NCc3ccccc3)CCN2C1=O	-0.3	-1.0	75.3*	-3.0	72.1*	-14.9	AlphaScreen DR=>6.48
CCc1ccc(CN2CCN(Cc3cc(OC)c(OC)c(OC)c3)CC2)cc1	-0.2	-0.2	58.5*	2.4	-2.9	0.5
Clc1cccc(CN2CCN(Cc3cccnc3)CC2)c1	0.1	-0.3	84.9*	6.6	8.3	16.7
COc1ccc(NC(=O)C(C)Oc2ccc3oc(=O)cc(C)c3c2)cc1 (stereo not drawn)	0.1	-1.5	21.9	-1.4	x	x
N/C(=N\OC(=O)c1ccc(Cl)c(Cl)c1)c1ccc([N+](=O)[O-])cc1	0.0	1.2	4.2	1.3	x	x
C=CCn1c(=O)c2c(nc3n(-c4ccccc4C)c(C)c(C)n23)n(C)c1=O	-0.1	2.3	14.2	13.9	x	x
CCOc1cc(CN2CCN(Cc3ccc(SC)cc3)CC2)ccc1OC	0.0	-0.6	53.7*	25.3	-0.1	3.3
CC(=O)c1cccc(-c2nc(NCc3ccccc3)c3ncn(C(C)C)c3n2)c1	0.1	0.2	-3.6	9.9	x	x
O=[N+]([O-])c1ccccc1CN1CCC(N2CCCC2)CC1	-0.1	0.0	57.0*	-10.3	9.7	1.9
COCCn1c(C)nnc1SCC(N)=O	1.4	-1.1	82.8*	15.6	5.8	5.4
O=C1N[C@@H](CC2CCCCC2)C(=O)N2CCN(C(=O)NCc3ccccc3)C[C@H]12	-0.1	0.7	77.4*	3.3	68.4*	-8.9	AlphaScreen DR=>6.48
O=[N+]([O-])c1ccc(CN2CCN(Cc3ccncc3)CC2)cc1	-0.2	-0.9	64.5*	6.9	9.8	14.9
Cc1cccc(CN2CCN(CC3CC=CCC3)CC2)c1 (stereo not drawn)	0.0	1.2	67.0*	-2.0	-100.9	-4.0
CN(C)CCNCC(=O)Nc1ccc(CN2CCCCC2)cc1	-0.1	-0.1	94.5*	3.5	9.0	16.3
Cc1cnc(Nc2ccncn2)nc1Nc1ccccc1	0.5	-0.3	1.8	-3.6	x	x
O=C(Nc1cccc(F)c1)N1CCN(c2nc(-c3ccc(Cl)cc3)cs2)CC1	-0.1	0.5	-2.0	-5.9	x	x
Fc1ccccc1CN1CCN(Cc2ccc3ccccc3c2)CC1	0.6	-1.4	74.9*	0.3	-7.3	1.4
CCOC(=O)C1CCN(Cc2ccc(OC)c(Br)c2)CC1	0.8	0.6	39.1	19.4	x	x
COc1ccc(OC)c(CN2CCN(C(=O)c3cccc4ccccc34)CC2)c1	-0.5	-0.2	48.4	-1.9	x	x
COc1cc(CN2CCCC2)cc(OC)c1OC	-0.1	-0.6	-0.8	2.1	x	x
Brc1c(OCCn2ccnc2)ccc2ccccc12	0.0	1.6	56.7*	16.7	-8.9	18.4
COc1cccc(C(=O)N2CCC(N3CC(C)CC(C)C3)CC2)c1 (stereo not drawn)	0.1	0.8	60.8*	0.8	0.9	2.7
O=C(O)Cc1cc(=O)n(-c2ccccn2)[nH]1	-0.6	-0.9	116.7*	-3.8	117.5*	100.3*
COc1ccccc1OCC(=O)NCCc1ccc2c(c1)CCCN2C	-0.2	1.9	5.4	-11.2	x	x
NC(=O)c1ccc(NC(=O)c2ccccc2Br)cc1	0.2	-0.4	-4.6	-47.3	x	x
O=C(c1cccnc1)N1CCN(Cc2cccc3ccccc23)CC1	-0.7	0.4	51.1*	-4.5	-11.5	-8.1
O=C(NCc1ccco1)c1cc(-c2ccccc2O)on1	0.9	-2.3	9.1	-46.3	x	x
